# Source: PubChem BioAssay (NCATS)
# Unmarked numbers belong to inactive results. Records with an inconclusive call do not appear. A call without a number means that no potency is given here. Activity calls are given as the source filed them. Unless noted, calls come from the whole dose curve; as a rule, active = well fitted curve in the direction sought with a large enough effect; inconclusive = small, poorly fitted or top-dose-only effect, or another doubt; inactive = no such curve, though single readings can be large; an effect the other way counts as inactive or inconclusive.
# Columns and labels:
# [1] = target: Guanine nucleotide-binding protein G(i) subunit alpha-1 (Homo sapiens) (UniProt P63096); test: qHTS Assay for Inhibitors of RGS12 GoLoco Motif Activity (Green Fluorophore) (AID 879);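 note: negative values mean loss of peptide binding seen as reduced polarization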
# Summary of the method: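 A drop in FITC polarization marked displacement of the FITC-tagged RGS12 GoLoco peptide (10 nM) from Gαi1 (50 nM). Compounds were incubated 10 min at room temperature in Tris pH 7.5 buffer containing 150 mM NaCl, 0.1 mM GDP and 0.05% NP40; unlabeled peptide titration served as control.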
# [2] = qHTS Assay for Identification of Small Molecule Agonists for Thrombopoietin (TPO) Signaling Pathway (AID 917)
# Summary of the method: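 Quantitative HTS for pathway activators: compounds were pin-transferred onto IL-3-starved Ba/F3 cells expressing human TPO receptor, TPO was added at its EC50 (26 pM final), and after 24 hrs at 37 C reporter luciferase was measured.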
# [3] = target: Muscarinic acetylcholine receptor M1 (Rattus norvegicus) (UniProt P08482); test: qHTS Assay for Antagonists of Acetylcholine Muscarinic M1 Receptor: Measurement of IP-One Response (AID 944); note: nearly all actives have a fitted effect of over 75% in size
# Chain of Muscarinic acetylcholine receptor M1 (Rattus norvegicus) (P08482 whole entry, looked up): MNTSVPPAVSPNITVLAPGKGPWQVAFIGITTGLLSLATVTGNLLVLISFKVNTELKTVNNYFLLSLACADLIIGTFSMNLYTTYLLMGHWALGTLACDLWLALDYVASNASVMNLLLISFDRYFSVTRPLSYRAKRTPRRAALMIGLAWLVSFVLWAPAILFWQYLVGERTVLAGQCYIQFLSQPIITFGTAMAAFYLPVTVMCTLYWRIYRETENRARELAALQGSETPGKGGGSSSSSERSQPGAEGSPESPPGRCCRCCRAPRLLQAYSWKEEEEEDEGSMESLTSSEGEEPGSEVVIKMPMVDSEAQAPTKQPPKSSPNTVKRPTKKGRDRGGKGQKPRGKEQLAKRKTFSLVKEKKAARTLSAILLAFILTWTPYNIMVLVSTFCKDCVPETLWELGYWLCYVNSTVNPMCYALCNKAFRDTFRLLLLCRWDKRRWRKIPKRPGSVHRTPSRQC
# Summary of the method: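 Read-out: HTRF competition between d2-IP1 and Eu-cryptate anti-IP1 antibody, emission 620 and 665 nm. Stimulus was carbachol, EC80 (200 nM), for 30 min in M1-CHO cells (rat receptor), after 10 min compound pre-treatment.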
# [4] = target: Pyruvate kinase (Leishmania mexicana) (UniProt Q27686); test: qHTS Validation Assay for Inhibitors of Leishmania Mexicana Pyruvate Kinase (AID 945)
# Summary of the method: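 Eight-point qHTS titrations; enzyme 0.2 nM LmPYK (E451W mutant); substrates 0.5 mM PEP, 0.1 mM ADP; 7 mM MgCl2; 1 h room temperature; PKLight luminescence normalized to neutral control.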
# [5] = target: Pyruvate kinase PKM (Homo sapiens) (UniProt P14618); test: qHTS Assay for Activators of Human Muscle Pyruvate Kinase (AID 954; active = well fitted curve in the direction sought with a large enough effect, not every such curve was filed as active)
# Chain of Pyruvate kinase PKM (Homo sapiens) (P14618 whole entry, looked up): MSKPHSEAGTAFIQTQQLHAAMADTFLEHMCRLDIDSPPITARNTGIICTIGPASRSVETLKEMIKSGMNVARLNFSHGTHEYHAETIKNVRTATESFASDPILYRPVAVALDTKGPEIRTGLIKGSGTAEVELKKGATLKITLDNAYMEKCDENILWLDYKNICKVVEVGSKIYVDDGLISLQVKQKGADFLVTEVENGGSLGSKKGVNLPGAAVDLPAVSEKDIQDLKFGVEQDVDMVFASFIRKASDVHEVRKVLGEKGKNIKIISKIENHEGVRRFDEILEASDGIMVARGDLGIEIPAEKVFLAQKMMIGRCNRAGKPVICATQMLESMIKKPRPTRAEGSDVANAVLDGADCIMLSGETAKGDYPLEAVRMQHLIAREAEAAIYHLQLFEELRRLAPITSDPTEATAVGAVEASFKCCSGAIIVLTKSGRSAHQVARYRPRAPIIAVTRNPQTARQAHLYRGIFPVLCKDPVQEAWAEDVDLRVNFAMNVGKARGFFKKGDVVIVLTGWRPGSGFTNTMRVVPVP
# Summary of the method: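 Screening used highly purified human pyruvate kinase M2 under submaximal activity, with PEP at its Km and ADP below Km. After an hour at room temperature, ATP was read by luciferase luminescence.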
# [6] = target: Alpha-galactosidase A (Homo sapiens) (UniProt P06280); test: Counterscreen for Glucocerebrosidase Inhibitors: qHTS Assay for Human alpha-Galactosidase at pH 4.5 (AID 992)
# Chain of Alpha-galactosidase A (Homo sapiens) (P06280 whole entry, looked up): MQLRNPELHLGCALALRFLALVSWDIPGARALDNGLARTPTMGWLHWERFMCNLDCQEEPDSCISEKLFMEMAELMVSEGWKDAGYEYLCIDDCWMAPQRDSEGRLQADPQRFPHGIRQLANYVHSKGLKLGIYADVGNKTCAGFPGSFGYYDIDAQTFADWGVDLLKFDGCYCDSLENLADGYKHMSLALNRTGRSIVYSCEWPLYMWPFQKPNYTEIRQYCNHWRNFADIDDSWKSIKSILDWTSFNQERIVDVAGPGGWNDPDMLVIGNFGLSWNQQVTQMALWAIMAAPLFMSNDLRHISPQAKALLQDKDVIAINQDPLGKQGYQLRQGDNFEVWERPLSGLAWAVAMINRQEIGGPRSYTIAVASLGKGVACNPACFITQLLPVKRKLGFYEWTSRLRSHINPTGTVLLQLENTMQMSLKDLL
# Summary of the method: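 Each compound is preincubated briefly with 2 nM enzyme before substrate addition (80 uM); plates then sit 20 min at ambient temperature, are quenched with 1M NaOH/1M glycine, and read fluorometrically.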
# [7] = target: alpha-glucosidase (Oryza sativa, rice) (UniProt Q653V4); test: Counterscreen for Glucocerebrosidase Inhibitors: qHTS Assay for Rice alpha-Glucosidase at pH 5.0 (AID 997)
# Summary of the method: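 Endpoint fluorogenic assay at pH 5.0: compounds (0.7 nM to 77 uM) titrated against 4 nM rice enzyme and 400 uM 4-MU-alpha-glucoside for 20 min at room temperature; NaOH/glycine stop, read ex 365/em 440 nm, Hill-fitted AC50.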
# [8] = target: DNA dC->dU-editing enzyme APOBEC-3G (Homo sapiens) (UniProt Q9HC16); test: qHTS for inhibitors of Vif-A3G interactions: Validation (AID 588379)
# Chain of DNA dC->dU-editing enzyme APOBEC-3G (Homo sapiens) (Q9HC16 whole entry, looked up): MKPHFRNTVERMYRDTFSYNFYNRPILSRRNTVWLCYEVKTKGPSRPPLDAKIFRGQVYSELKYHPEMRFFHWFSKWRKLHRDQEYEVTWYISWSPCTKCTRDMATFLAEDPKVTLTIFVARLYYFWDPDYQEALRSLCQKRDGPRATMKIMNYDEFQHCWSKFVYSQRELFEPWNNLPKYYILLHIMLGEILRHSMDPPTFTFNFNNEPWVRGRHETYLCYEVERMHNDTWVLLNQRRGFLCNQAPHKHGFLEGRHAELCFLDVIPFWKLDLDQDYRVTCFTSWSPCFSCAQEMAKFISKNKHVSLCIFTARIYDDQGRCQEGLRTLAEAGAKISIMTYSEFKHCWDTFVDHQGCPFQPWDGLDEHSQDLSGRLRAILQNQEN
# Summary of the method: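 Yellow fluorescence (Ex 488, Em 500-530) of Vif-coexpressing HeLa A3G-eYFP cells, scanned by Acumen cytometer, reports blocked A3G degradation. Cells plated at 700/well overnight at 37 deg C before compound addition, then a further overnight compound incubation at 37 deg C.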
# [9] = qHTS Assay for Identification of Small Molecule Agonists for Hypoxia Response Element Signaling Pathway (AID 914; active = well fitted activation curve with a large enough effect in the signal ratio, with a control signal flat, not every such curve was filed as active; the % refers to the signal ratio; note: potency is the fitted concentration of half-maximal effect); conditions: ME-180 (cervical carcinoma) HRE-bla reporter, beta-lactamase ratio, CoCl2, 17 h; activation: stronger effect = higher value
# Summary of the method: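 HRE-bla ME-180 assay for agonist-like enhancement of an EC50 CoCl2 stimulus: 17 h at 37 degrees Celsius, CCF4 for 2.5 h, ratiometric 460/530 nm signal converted to %Activity and fitted to AC50.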
# [10] = target: Cytochrome P450 3A4 (Homo sapiens) (UniProt P08684); test: qHTS Assay for Inhibitors and Substrates of Cytochrome P450 3A4 (AID 884); note: nearly all actives have a fitted effect of over 50% in size; note: potency is the fitted concentration of half-maximal effect
# Chain of Cytochrome P450 3A4 (Homo sapiens) (P08684 whole entry, looked up): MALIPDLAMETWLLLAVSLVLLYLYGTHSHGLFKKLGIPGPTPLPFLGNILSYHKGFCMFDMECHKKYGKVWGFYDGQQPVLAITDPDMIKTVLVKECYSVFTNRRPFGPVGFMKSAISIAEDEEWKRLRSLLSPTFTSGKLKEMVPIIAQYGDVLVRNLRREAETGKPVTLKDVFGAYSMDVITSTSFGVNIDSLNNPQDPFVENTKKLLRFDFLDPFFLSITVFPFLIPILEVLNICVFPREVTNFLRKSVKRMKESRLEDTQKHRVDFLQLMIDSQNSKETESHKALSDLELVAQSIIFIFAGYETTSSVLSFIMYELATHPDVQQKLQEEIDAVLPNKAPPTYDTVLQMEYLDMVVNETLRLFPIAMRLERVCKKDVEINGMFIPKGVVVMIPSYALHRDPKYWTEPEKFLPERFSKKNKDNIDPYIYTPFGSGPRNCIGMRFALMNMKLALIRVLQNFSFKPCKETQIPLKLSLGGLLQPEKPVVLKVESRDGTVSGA
# Summary of the method: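 Luminescent readout of luciferin produced by CYP3A4 (20 nM) dealkylation of Luciferin-PPXE, 25 uM (its KM). NADPH-driven reaction ran 60 min at RT after 10 min compound preincubation; data scaled to 57 uM ketoconazole as 100% inhibition.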
# [11] = target: Dual specificity protein kinase CLK4 (Homo sapiens) (UniProt Q9HAZ1); test: qHTS Assay for Inhibitors of CDC-like Kinase 4 (Kinase-Glo Assay) (AID 1770); note: nearly all actives have a fitted effect of over 65% in size; note: potency is the fitted concentration of half-maximal effect
# Chain of Dual specificity protein kinase CLK4 (Homo sapiens) (Q9HAZ1 whole entry, looked up): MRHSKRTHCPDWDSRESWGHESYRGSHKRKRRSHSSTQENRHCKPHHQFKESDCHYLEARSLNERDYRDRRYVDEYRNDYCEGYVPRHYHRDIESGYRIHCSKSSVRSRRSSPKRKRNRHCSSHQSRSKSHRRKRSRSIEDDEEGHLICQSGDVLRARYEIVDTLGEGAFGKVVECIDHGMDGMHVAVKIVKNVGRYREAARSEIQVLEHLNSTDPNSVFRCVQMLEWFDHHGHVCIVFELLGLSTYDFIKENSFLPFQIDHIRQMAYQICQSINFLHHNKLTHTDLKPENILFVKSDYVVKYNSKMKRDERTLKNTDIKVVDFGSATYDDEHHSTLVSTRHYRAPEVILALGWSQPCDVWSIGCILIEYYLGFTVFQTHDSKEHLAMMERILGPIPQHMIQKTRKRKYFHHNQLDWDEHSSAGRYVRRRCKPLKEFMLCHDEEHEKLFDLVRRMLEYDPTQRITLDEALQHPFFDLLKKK
# Summary of the method: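 Inhibition was judged from remaining ATP, measured by Ultra-Glo luciferase bioluminescence after Clk4 (25 nM) had acted on RS peptide at 1 uM ATP for 4.5 hours, room temperature.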
# [12] = target: Cytochrome P450 2C19 (Homo sapiens) (UniProt P33261); test: qHTS Assay for Inhibitors and Substrates of Cytochrome P450 2C19 (AID 899); note: nearly all actives have a fitted effect of over 60% in size; note: potency is the fitted concentration of half-maximal effect
# Chain of Cytochrome P450 2C19 (Homo sapiens) (P33261 whole entry, looked up): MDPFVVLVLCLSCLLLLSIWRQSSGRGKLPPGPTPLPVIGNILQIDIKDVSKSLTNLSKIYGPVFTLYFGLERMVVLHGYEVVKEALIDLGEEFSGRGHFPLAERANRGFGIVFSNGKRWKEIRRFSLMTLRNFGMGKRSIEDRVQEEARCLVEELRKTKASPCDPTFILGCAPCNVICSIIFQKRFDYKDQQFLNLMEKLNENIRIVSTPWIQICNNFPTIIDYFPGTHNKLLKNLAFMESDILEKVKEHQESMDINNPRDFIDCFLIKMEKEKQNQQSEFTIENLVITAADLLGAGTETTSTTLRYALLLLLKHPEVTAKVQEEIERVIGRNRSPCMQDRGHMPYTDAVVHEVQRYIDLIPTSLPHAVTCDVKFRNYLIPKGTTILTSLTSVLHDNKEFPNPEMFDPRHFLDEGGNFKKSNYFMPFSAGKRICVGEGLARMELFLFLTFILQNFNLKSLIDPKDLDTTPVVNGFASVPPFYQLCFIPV
# Summary of the method: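 Reactions contain 5nM enzyme, 10uM Luciferin-H EGE (KM) and 50mM KPO4; compound preincubates 10 min at 37C, NADPH regeneration starts turnover for 60 min. Luminescence after detection reagent gives activity.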
# [13] = target: Dual specificity protein kinase CLK4 (Homo sapiens) (UniProt Q9HAZ1); test: qHTS Assay for Inhibitors of CDC-like Kinase 4 (ADP-Glo Assay) (AID 1771); note: nearly all actives have a fitted effect of over 70% in size; note: potency is the fitted concentration of half-maximal effect
# Summary of the method: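 25 nM Clk4, 100 uM RS peptide, 1 uM ATP (final); 2 mM MgCl2, 0.5 mM EGTA, 2.5 mM DTT, 0.01% Triton X-100; 1 hr RT. ADP-Glo readout: ATP depletion 45 min, conversion/luciferase 30 min, luminescence.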
# [14] = target: Cytochrome P450 2C9 (Homo sapiens) (UniProt P11712); test: qHTS Assay for Inhibitors and Substrates of Cytochrome P450 2C9 (AID 883); note: nearly all actives have a fitted effect of over 60% in size; note: potency is the fitted concentration of half-maximal effect
# Chain of Cytochrome P450 2C9 (Homo sapiens) (P11712 whole entry, looked up): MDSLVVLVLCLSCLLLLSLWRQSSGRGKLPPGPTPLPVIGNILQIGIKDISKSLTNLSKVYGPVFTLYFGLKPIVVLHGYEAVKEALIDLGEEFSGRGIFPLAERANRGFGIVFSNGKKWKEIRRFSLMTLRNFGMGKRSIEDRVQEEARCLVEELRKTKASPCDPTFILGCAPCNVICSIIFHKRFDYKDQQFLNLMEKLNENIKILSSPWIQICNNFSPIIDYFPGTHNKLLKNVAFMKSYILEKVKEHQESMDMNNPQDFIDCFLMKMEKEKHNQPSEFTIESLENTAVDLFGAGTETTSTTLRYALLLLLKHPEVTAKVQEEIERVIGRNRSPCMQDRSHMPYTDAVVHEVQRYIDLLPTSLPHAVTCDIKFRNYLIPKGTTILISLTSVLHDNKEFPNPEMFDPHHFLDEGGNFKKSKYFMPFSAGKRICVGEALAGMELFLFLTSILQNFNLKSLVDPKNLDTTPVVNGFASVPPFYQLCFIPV
# Summary of the method: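 Turnover of Luciferin-H (100uM, KM) by 10nM human CYP2C9 was measured over 60 min at 37C with NADPH regeneration; inhibitors and some substrates reduce luminescence. Data normalized to sulphaphenazole 57uM.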
# [15] = target: Rap guanine nucleotide exchange factor 3 (Homo sapiens) (UniProt O95398); test: Counterscreen qHTS for antagonist of cAMP-regulated guanine nucleotide exchange factor 3 (EPAC1) (AID 1645888);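 note: fluorescence loss as bound BODIPY-GDP is released from Rap1B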
# Chain of Rap guanine nucleotide exchange factor 3 (Homo sapiens) (O95398 whole entry, looked up): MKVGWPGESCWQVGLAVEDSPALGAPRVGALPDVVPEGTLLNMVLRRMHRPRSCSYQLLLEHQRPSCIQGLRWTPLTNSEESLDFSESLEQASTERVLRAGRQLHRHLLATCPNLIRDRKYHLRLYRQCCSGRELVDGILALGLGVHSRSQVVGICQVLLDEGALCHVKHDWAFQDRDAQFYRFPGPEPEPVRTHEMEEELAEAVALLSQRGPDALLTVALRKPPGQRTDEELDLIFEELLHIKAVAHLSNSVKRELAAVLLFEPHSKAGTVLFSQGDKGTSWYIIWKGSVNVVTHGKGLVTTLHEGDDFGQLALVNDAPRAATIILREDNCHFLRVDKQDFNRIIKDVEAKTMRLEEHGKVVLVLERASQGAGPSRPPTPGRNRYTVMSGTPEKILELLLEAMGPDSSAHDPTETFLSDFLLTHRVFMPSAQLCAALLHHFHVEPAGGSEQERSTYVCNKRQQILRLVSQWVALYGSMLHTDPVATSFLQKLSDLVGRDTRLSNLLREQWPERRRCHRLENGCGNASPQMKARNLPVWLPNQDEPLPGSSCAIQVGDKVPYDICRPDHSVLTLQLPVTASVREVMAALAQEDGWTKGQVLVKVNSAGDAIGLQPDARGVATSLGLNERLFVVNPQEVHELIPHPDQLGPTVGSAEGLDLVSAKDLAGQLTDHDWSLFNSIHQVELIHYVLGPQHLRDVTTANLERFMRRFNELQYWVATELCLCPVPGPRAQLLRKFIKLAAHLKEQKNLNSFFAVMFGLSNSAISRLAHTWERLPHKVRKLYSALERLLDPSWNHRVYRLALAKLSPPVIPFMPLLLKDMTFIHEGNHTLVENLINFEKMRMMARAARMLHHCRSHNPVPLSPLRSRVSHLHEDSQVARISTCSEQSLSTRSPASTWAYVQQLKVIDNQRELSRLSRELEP
# Summary of the method: (§1)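 Rap1B-BODIPY-GDP 250 nM + GDP 50 uM; cpds 7-pt, final 9.74 nM–152 uM (activator mode) or from 7.32 nM upwards (inhibitor mode); RT; FI 480/540 nm at 5 and 30 min, then ± cAMP, reread.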
# [16] = target: Rap guanine nucleotide exchange factor 3 (Homo sapiens) (UniProt O95398); test: Counterscreen qHTS for agonist of cAMP-regulated guanine nucleotide exchange factor 3 (EPAC1) (AID 1645889); note: nearly all actives have a fitted effect of over 40% in size
# Summary of the method: as §1
structure (smiles),measurement,setting,value
Cn1cc(C(F)(F)F)nc1-c1ccc(OC[C@@H](O)CNCCOc2ccc(O)c(C(N)=O)c2)cc1,Potency,[1],inactive
same,outcome,[2],inactive
same,Potency,[3],inactive
same,outcome,[4],inactive
same,outcome,[5],inactive
same,outcome,[6],inactive
same,outcome,[7],inactive
same,outcome,[8],inactive
COCC(=O)N1CCC2(CCN(Cc3ccc(C#N)cc3)CC2)CC1,activation,[9],4.64%
OC[C@H]1O[C@@H](n2cnc3c(NCc4ccco4)ncnc32)[C@H](O)[C@@H]1O,Potency,[10],inactive
same,outcome,[8],inactive
O=c1c(-c2cccs2)nc2cnc(Nc3ccccc3)nc2n1C[C@H]1CCCO1,Potency,[11],inactive
CN(C)c1ncc2nc(CCc3ccccc3)c(=O)n(Cc3ccc(F)cc3)c2n1,Potency,[12],0.794 µM (active)
c1ccc(CNc2ccnc(-c3ccc4c(c3)OCO4)n2)cc1,Potency,[10],0.794 µM (active)
same,Potency,[12],2 µM (active)
COc1cc(/C=C\c2ccc(OC)cc2OC)cc(OC)c1,Potency,[12],inactive
same,outcome,[8],inactive
N#CCCn1c(=O)c(-c2ccc(Cl)cc2)nc2cnc(Nc3ccccc3)nc21,Potency,[11],inactive
same,Potency,[13],inactive
Cn1cc(-c2nc3cnc(N4CCOCC4)nc3n(CCC#N)c2=O)c2ccccc21,Potency,[11],inactive
same,Potency,[13],inactive
c1csc(CNc2ccnc(-c3ccc4c(c3)OCO4)n2)c1,Potency,[12],5.01 µM (active)
same,Potency,[13],22.4 µM (active)
COCCn1c(=O)c(-c2cc(F)cc(F)c2)nc2cnc(Nc3cccc(OC)c3)nc21,Potency,[10],7.94 µM (active)
N#C/C(=C\c1ccc(O)c(O)c1)C(=O)OCCc1cccs1,Potency,[12],6.31 µM (active)
same,outcome,[8],inactive
O=c1c(-c2cccs2)nc2cnc(N3CCOCC3)nc2n1CCc1ccccc1,Potency,[11],inactive
same,Potency,[13],inactive
CN(C)c1ncc2nc(-c3cccs3)c(=O)n(C3CC3)c2n1,Potency,[9],3.98 µM (active)
O=C(c1cccc(F)c1)N1CCC2(CCCN(c3cccc(-c4ccccc4)c3)C2)CC1,Potency,[12],7.94 µM (active)
COc1ccc2[nH]cc(CCNc3nc(-c4cccc(C#N)c4)nc4ccccc34)c2c1,Potency,[11],22.4 µM (active)
COCCn1c(=O)c(-c2cccs2)nc2cnc(N3CCOCC3)nc21,Potency,[13],inactive
CN(C)c1ncc2nc(-c3cc(F)cc(F)c3)c(=O)n(Cc3cccs3)c2n1,Potency,[12],inactive
same,Potency,[9],0.126 µM (active)
Cn1cccc1C(=O)N1CCC2(CC1)CN(c1cccc(-c3ccccc3)c1)C2,Potency,[14],inactive
same,Potency,[10],inactive
COc1cccc(Nc2ncc3ncc(=O)n(Cc4cccs4)c3n2)c1,Potency,[11],0.708 µM (active)
same,Potency,[13],0.794 µM (active)
O=c1c(-c2ccc(F)c(F)c2)nc2cncnc2n1Cc1ccccc1Cl,Potency,[14],5.01 µM (active)
same,Potency,[12],6.31 µM (active)
COc1ccccc1CNc1nc(-c2cccc(C#N)c2)nc2ccccc12,Potency,[12],3.98 µM (active)
CCCCCc1c2c(cc(O)c1C(=O)O)OC(=O)c1cc(C(=O)CCCC)c(OC)cc1O2,outcome,[15],inactive
same,outcome,[16],inactive
Cn1cccc1C(=O)N1CCC2(CCCN(c3cccc(-c4ccccc4)c3)C2)CC1,Potency,[14],3.98 µM (active)
COC(=O)N1CCC2(CC1)CCN(c1cccc(-c3ccccc3)c1)CC2,Potency,[10],inactive
COC(=O)C1=C(C)NC(C)=C(C(=O)OCCSc2ccccc2)[C@@H]1C,Potency,[14],3.16 µM (active)
same,Potency,[12],0.199 µM (active)
same,outcome,[8],inactive
O=c1c(-c2cc(F)cc(F)c2)nc2cnc(N3CCOCC3)nc2n1-c1ccccc1,Potency,[9],2.51 µM (active)
COc1ccc(CNc2ncncc2-c2ccccc2C)c(OC)c1,Potency,[10],0.398 µM (active)
same,Potency,[12],1.58 µM (active)
same,Potency,[11],inactive
same,Potency,[13],inactive
COc1cccc(-c2cc(NCc3ccc(OC)cc3OC)ncn2)c1,Potency,[10],2.51 µM (active)
same,Potency,[12],5.01 µM (active)
same,activation,[9],1.95%
same,Potency,[11],31.6 µM (active)
O=c1c(-c2ccc(Cl)cc2)nc2cncnc2n1Cc1ccccc1Cl,Potency,[12],3.98 µM (active)
same,activation,[9],25.2%
CN(C)c1ncc2nc(-c3ccc(Cl)cc3)c(=O)n(C[C@H]3CCCO3)c2n1,Potency,[11],inactive
same,Potency,[13],inactive
COc1cccc(Cn2c(=O)c(-c3ccc(Cl)cc3)nc3cnc(N4CCNCC4)nc32)c1,Potency,[11],inactive
same,Potency,[13],inactive
O=c1cnc2cnc(Oc3ccccc3)nc2n1C1CC1,Potency,[11],inactive
same,Potency,[13],inactive
Cc1nc2cncnc2n(Cc2ccc(F)cc2)c1=O,Potency,[11],inactive
same,Potency,[13],inactive
CC(=O)NCCNc1nc(-c2ccc(C(=O)N(C)C)cc2)nc2ccccc12,Potency,[11],inactive
same,Potency,[13],inactive
